The record followed here is ChEMBL document CHEMBL1961873, “Compounds: GSK PKIS; Assays: Nanosyn kinase panel” (2012).

Assay [1] addresses Protein kinase C gamma type (Homo sapiens) (UniProt P05129). The conditions noted are these: at 1 µM.
In assay [2] the target is T1, Protein kinase C iota type (Homo sapiens) (UniProt P41743).
T1 sequence (whole entry): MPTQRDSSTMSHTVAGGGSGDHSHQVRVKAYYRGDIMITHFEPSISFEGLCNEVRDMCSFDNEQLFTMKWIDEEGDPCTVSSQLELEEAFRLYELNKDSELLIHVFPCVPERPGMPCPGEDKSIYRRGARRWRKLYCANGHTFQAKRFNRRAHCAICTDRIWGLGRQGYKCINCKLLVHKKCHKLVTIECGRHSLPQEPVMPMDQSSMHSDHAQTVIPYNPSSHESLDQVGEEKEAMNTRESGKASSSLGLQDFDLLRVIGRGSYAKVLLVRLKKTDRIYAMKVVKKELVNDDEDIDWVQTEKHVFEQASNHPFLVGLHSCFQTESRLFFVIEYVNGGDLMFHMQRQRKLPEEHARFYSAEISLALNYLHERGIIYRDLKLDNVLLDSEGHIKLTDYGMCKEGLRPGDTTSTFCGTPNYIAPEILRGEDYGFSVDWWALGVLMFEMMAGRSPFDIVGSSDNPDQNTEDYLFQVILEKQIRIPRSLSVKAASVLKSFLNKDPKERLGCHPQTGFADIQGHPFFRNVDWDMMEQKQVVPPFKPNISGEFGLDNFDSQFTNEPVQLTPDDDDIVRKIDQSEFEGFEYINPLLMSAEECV
To be noted: at 0.1 µM.

Assay [3] has as its target T1, Protein kinase C iota type (Homo sapiens). To be noted: at 1 µM.
Assay [4] addresses Protein kinase C theta type (Homo sapiens) (UniProt Q04759). To be noted: at 0.1 µM.
For assay [5] the target is unchanged. To be noted: at 1 µM.
Assay [6] has as its target Protein kinase C beta type (Homo sapiens) (UniProt P05771). The conditions noted are these: at 0.1 µM.
For assay [7] the target is unchanged. The conditions noted are these: at 1 µM.
Assay [8] addresses T2, Serine/threonine-protein kinase D1 (Homo sapiens) (UniProt Q15139).
T2 sequence (whole entry): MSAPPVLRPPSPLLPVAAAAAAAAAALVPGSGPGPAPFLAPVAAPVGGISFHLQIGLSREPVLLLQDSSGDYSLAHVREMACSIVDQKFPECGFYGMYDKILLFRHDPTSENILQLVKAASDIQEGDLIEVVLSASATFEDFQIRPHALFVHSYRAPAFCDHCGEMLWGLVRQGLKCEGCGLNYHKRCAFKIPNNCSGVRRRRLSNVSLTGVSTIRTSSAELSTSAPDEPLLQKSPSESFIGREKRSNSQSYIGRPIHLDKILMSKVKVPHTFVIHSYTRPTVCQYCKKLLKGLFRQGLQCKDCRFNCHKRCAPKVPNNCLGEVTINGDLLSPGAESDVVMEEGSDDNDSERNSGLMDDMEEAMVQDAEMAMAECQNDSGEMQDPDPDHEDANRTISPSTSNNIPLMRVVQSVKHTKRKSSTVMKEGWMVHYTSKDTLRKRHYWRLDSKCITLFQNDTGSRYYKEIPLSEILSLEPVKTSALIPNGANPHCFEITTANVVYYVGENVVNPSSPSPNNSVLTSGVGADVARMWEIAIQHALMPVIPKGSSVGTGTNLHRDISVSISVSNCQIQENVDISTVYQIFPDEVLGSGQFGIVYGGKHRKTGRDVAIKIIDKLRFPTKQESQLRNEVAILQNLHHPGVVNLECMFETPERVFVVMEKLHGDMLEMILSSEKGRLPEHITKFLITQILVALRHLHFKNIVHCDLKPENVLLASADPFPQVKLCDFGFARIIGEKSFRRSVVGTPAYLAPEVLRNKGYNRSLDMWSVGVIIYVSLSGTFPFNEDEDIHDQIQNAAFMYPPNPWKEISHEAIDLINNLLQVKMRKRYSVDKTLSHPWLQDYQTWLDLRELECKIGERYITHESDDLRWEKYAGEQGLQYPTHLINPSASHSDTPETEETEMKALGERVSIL
To be noted: at 0.1 µM.

In assay [9] the target is T2, Serine/threonine-protein kinase D1 (Homo sapiens). The conditions noted are these: at 1 µM.
Assay [10] has as its target T3, Serine/threonine-protein kinase D2 (Homo sapiens) (UniProt Q9BZL6).
T3 sequence (whole entry): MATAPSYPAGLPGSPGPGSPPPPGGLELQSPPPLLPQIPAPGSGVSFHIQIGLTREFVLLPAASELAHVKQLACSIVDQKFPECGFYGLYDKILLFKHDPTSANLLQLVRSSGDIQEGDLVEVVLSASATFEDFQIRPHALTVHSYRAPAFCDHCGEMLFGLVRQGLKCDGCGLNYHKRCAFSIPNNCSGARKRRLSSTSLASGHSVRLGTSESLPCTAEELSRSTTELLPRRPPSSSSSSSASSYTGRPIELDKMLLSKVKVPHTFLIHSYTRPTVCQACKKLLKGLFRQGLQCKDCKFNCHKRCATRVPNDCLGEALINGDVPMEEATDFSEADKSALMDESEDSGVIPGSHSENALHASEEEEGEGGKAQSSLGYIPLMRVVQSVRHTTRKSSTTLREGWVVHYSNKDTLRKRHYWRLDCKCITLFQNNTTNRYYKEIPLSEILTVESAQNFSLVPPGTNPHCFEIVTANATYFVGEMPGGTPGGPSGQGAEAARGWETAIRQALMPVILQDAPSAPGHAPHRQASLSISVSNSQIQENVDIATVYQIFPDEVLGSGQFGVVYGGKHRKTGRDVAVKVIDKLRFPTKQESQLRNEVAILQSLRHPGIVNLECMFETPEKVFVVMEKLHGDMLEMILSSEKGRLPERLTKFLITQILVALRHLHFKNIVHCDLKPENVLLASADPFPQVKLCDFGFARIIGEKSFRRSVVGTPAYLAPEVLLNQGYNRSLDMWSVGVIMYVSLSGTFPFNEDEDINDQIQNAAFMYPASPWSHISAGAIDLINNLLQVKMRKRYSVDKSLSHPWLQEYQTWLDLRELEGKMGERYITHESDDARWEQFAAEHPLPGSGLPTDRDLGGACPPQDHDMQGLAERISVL
The conditions noted are these: at 0.1 µM.

The target of assay [11] is T3, Serine/threonine-protein kinase D2 (Homo sapiens). To be noted: at 1 µM.
The target of assay [12] is T4, Serine/threonine-protein kinase D3 (Homo sapiens) (UniProt O94806).
T4 sequence (whole entry): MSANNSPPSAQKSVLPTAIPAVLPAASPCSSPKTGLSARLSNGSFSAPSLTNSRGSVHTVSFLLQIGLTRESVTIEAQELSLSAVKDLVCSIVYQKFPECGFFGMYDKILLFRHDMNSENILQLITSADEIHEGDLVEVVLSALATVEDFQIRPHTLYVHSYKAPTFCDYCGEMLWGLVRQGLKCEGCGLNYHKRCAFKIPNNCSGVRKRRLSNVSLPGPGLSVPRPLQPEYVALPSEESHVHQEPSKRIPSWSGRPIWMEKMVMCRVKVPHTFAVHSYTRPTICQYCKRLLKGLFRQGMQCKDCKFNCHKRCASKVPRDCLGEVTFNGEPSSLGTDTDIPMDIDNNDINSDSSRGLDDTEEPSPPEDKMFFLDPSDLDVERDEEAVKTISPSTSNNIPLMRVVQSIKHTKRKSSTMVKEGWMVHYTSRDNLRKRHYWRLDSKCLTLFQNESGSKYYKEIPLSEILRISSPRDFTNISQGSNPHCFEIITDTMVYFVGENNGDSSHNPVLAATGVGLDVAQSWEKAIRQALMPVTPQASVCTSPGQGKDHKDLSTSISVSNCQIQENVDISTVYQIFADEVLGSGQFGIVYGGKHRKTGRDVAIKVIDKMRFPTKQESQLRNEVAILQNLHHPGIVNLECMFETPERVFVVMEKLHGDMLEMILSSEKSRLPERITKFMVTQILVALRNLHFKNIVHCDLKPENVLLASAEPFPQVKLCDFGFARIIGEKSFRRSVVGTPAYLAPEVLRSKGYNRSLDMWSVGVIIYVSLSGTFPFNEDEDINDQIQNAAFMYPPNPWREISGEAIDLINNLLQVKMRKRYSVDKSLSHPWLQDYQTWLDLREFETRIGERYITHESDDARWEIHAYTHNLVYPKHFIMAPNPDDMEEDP
To be noted: at 0.1 µM.

Assay [13] addresses T4, Serine/threonine-protein kinase D3 (Homo sapiens). The conditions noted are these: at 1 µM.
The target in assay [14] is T5, cGMP-dependent protein kinase 1 (Homo sapiens) (UniProt Q13976).
T5 sequence (whole entry): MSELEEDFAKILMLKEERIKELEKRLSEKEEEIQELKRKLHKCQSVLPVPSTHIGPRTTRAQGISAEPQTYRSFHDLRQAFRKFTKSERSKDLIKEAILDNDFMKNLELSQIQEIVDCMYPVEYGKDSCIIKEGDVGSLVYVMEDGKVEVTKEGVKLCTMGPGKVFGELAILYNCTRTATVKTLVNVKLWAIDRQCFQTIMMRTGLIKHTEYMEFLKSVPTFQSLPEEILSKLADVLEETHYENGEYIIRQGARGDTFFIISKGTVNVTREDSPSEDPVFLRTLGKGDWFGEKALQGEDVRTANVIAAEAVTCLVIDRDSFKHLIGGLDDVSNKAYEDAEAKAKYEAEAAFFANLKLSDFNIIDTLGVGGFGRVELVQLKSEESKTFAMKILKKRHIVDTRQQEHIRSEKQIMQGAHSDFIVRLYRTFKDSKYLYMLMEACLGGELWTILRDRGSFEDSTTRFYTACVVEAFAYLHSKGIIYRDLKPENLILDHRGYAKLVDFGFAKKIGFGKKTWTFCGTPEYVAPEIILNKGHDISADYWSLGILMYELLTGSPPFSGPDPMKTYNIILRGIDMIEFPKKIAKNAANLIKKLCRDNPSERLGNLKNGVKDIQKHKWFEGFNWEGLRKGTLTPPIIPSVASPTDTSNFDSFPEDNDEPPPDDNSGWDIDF
To be noted: at 0.1 µM.

Assay [15] addresses T5, cGMP-dependent protein kinase 1 (Homo sapiens). The conditions noted are these: at 1 µM.
In assay [16] the target is T6, cGMP-dependent protein kinase 2 (Homo sapiens) (UniProt Q13237).
T6 sequence (whole entry): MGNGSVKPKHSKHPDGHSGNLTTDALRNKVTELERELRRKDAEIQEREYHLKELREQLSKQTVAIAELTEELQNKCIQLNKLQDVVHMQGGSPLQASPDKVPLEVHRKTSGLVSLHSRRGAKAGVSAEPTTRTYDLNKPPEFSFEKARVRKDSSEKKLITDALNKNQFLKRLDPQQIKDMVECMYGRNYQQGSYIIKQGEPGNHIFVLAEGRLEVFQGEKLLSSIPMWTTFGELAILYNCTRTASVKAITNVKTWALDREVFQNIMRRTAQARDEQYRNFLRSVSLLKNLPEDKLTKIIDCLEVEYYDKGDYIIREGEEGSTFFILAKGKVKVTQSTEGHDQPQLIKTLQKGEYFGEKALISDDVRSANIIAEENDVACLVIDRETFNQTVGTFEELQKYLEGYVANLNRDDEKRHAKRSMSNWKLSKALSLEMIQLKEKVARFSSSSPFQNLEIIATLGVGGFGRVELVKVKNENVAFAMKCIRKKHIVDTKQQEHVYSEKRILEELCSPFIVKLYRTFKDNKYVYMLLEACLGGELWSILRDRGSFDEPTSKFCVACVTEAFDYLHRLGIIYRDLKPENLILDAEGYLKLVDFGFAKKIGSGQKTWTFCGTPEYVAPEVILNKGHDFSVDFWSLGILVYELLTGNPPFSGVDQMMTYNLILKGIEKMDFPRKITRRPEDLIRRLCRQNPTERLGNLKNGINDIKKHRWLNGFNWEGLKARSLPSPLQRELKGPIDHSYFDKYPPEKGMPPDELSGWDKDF
The conditions noted are these: at 0.1 µM.

The target in assay [17] is T6, cGMP-dependent protein kinase 2 (Homo sapiens). The conditions noted are these: at 1 µM.
The target in assay [18] is T7, cAMP-dependent protein kinase catalytic subunit PRKX (Homo sapiens) (UniProt P51817).
T7 sequence (whole entry): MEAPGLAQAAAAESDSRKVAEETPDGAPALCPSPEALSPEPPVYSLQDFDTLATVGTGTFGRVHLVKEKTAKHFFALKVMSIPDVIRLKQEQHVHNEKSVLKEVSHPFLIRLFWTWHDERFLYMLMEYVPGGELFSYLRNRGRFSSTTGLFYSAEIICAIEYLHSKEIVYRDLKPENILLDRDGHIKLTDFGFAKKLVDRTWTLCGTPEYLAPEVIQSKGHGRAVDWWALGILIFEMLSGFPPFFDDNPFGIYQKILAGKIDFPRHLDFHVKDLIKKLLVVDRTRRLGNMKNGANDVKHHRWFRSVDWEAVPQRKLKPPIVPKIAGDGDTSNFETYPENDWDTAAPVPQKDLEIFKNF
To be noted: at 0.1 µM.

For assay [19], the target named is T7, cAMP-dependent protein kinase catalytic subunit PRKX (Homo sapiens). To be noted: at 1 µM.
Assay [20] has as its target Rho-associated protein kinase 1 (Homo sapiens) (UniProt Q13464). To be noted: at 0.1 µM.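 Further: values are mean percent inhibition of ROCK1.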

Protein kinase C theta type (Homo sapiens), sequence (Q04759 whole entry, looked up): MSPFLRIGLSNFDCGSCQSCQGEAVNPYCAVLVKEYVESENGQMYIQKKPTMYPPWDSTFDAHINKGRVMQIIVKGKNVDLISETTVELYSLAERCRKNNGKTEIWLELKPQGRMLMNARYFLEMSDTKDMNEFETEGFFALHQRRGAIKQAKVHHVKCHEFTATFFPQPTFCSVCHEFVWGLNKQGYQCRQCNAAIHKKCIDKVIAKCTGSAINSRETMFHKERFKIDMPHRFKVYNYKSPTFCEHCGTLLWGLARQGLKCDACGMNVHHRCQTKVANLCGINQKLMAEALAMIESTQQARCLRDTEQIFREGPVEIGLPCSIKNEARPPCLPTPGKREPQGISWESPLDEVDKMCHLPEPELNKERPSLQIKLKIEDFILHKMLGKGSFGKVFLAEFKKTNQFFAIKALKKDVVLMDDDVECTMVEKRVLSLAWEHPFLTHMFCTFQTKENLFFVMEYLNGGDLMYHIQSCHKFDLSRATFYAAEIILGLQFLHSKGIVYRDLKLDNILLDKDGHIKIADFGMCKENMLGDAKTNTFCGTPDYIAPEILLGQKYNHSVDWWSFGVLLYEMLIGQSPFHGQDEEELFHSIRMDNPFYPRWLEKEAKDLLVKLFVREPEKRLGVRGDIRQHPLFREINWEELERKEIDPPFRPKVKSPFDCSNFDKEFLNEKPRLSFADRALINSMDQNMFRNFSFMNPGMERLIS
Protein kinase C beta type (Homo sapiens), sequence (P05771 2-671 limits assumed): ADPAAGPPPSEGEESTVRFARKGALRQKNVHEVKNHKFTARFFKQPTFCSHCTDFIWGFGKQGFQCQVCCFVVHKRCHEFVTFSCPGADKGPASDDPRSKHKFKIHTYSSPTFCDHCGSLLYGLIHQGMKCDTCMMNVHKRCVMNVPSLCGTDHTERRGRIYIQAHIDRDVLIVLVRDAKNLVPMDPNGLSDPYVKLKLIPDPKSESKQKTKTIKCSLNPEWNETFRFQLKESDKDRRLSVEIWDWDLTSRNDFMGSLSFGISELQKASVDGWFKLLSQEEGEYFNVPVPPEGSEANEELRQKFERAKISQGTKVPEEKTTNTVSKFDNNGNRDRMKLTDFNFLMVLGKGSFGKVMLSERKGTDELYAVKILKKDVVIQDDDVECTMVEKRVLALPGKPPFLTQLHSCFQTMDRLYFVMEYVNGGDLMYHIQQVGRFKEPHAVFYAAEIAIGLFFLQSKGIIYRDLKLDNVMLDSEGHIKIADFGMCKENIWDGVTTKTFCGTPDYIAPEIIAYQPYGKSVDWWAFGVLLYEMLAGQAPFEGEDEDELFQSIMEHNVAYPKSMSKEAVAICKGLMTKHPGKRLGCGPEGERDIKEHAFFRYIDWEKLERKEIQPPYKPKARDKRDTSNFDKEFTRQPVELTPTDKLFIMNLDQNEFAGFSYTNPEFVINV
Rho-associated protein kinase 1 (Homo sapiens), sequence (Q13464 2-1354 limits assumed): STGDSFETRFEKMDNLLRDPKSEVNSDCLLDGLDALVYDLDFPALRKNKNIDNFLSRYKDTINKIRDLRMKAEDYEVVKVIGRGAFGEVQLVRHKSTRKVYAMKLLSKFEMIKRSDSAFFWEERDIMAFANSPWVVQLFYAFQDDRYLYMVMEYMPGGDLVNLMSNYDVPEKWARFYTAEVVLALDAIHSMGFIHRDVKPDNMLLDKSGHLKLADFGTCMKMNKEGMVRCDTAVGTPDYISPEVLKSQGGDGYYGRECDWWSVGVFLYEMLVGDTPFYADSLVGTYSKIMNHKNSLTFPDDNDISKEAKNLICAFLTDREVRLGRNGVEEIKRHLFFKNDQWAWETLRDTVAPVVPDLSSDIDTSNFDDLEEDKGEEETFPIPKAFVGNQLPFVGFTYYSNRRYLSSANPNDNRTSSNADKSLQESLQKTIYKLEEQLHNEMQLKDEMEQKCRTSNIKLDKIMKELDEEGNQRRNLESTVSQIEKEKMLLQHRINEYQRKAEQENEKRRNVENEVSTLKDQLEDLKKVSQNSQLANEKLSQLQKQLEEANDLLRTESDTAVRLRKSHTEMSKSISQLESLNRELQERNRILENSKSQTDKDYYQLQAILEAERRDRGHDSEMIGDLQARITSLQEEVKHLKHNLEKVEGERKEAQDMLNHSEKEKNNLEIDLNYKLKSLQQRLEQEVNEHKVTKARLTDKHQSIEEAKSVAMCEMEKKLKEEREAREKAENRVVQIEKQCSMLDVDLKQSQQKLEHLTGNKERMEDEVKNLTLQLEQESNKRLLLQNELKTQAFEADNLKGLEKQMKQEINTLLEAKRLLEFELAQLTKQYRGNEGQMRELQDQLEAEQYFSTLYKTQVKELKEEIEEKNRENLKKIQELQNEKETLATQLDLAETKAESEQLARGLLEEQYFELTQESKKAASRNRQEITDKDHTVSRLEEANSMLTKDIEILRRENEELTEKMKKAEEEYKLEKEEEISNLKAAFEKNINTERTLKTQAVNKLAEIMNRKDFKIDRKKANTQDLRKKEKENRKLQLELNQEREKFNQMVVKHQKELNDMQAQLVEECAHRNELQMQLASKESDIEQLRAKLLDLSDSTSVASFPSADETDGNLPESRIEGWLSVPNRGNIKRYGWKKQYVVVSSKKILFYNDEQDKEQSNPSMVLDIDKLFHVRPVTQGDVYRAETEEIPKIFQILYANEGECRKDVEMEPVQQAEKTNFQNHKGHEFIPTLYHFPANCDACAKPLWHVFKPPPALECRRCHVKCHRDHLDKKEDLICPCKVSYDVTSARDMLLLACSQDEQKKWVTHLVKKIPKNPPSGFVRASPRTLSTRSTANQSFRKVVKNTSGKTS

As usually defined, the inhibition is the drop in the measured response relative to a control, in per cent. As for `O=C(Nc1n[nH]c2cc(-c3cc(F)ccc3F)ccc12)C1CC1`, the inhibition in [1] is 1.94%; in assay [2] it was -0.39%; in assay [3], 2.69%; in assay [4], 1.32%; in [5], 1.51%; in assay [6], 1.71%. Further, the inhibition in assay [7] worked out at 4.18%; in assay [8] it was 2.95%; in [9], 3.73%; in assay [10], 3.73%; in assay [11], 4.95%; in [12] it was 3.61%. Also, the inhibition is 3.98% in assay [13]; 3.55% in assay [14]; 4.78% in [15]; 2.47% in assay [16]; 5.6% in [17]; 1.14% in assay [18]. Besides, the inhibition is 1.88% in assay [19] and -0.49% in assay [20].
